Reference: the supplement of paper PMC10849652
The full data set covers some 7,900 targets. This sample favours those with a hit. About 0.6% of all pairs of compound and target were hits. Unmarked numbers belong to inactive results.

Assays:
Test in all cases: log2 fold change, soluble protein after heating vs DMSO (PISA); higher = thermal stabilisation; K562 cells, 10 uM, 30 min; active = over 0.2 and 3.5 SD of the protein, either way, in both replicates (recomputed)
bafetinib = compound: Cc1ccc(NC(=O)c2ccc(CN3CC[C@H](N(C)C)C3)c(C(F)(F)F)c2)cc1Nc1nccc(-c2cncnc2)n1 [bafetinib]
Summary of the method: (§1)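 K562 cells at 2×10^6 cells/mL were given 10 μM compound for 30 min. Aliquots then went through 3 min of heating across 48°C-58°C, were pooled, and were extracted in PBS with 0.5% NP-40 at 4°C, and the supernatant after 21,000xg for 90 min was quantified by TMTpro 16plex LC-MS/MS with channel sums equalised. Thermal stability relative to control samples, from duplicates, is given as log2 fold change.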

[1] = compound: Cc1cccc(CC(=O)N2CCc3c2ccc(-c2cn(C)c4ncnc(N)c24)c3F)n1
Summary of the method: as §1

nilotinib = compound: Cc1cn(-c2cc(NC(=O)c3ccc(C)c(Nc4nccc(-c5cccnc5)n4)c3)cc(C(F)(F)F)c2)cn1 [nilotinib]
Summary of the method: as §1

[2] = compound: Cc1nc(Nc2n[nH]c3c2CN(C(=O)N[C@H](CN(C)C)c2ccccc2)C3(C)C)c2sccc2n1
Summary of the method: as §1

dasatinib = compound: Cc1nc(Nc2ncc(C(=O)Nc3c(C)cccc3Cl)s2)cc(N2CCN(CCO)CC2)n1 [dasatinib]
Summary of the method: as §1

[3] = compound: Cc1ncc(-c2ccnc(Nc3ccc(S(C)(=O)=O)cc3)n2)n1C(C)C
Summary of the method: as §1

[4] = compound: Cn1cc(-c2ccc3c(c2)CCN3C(=O)Cc2cccc(C(F)(F)F)c2)c2c(N)ncnc21
Summary of the method: as §1

[5] = compound: Cn1cc(-c2ccc3nnc(C(F)(F)c4ccc5ncccc5c4)n3n2)cn1
Summary of the method: as §1

tipifarnib = compound: Cn1cncc1[C@@](N)(c1ccc(Cl)cc1)c1ccc2c(c1)c(-c1cccc(Cl)c1)cc(=O)n2C [tipifarnib]
Summary of the method: as §1

mubritinib = compound: FC(F)(F)c1ccc(/C=C/c2nc(COc3ccc(CCCCn4ccnn4)cc3)co2)cc1 [mubritinib]
Summary of the method: as §1

Sequence of UniProt O95372 (O95372 whole entry, looked up): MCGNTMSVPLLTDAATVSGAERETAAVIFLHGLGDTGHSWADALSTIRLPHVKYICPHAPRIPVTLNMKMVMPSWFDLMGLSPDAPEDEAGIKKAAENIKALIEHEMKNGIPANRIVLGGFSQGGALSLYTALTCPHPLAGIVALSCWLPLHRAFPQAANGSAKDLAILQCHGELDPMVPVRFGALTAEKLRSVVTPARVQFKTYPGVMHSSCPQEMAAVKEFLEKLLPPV
Sequence of UniProt O95232 (O95232 whole entry, looked up): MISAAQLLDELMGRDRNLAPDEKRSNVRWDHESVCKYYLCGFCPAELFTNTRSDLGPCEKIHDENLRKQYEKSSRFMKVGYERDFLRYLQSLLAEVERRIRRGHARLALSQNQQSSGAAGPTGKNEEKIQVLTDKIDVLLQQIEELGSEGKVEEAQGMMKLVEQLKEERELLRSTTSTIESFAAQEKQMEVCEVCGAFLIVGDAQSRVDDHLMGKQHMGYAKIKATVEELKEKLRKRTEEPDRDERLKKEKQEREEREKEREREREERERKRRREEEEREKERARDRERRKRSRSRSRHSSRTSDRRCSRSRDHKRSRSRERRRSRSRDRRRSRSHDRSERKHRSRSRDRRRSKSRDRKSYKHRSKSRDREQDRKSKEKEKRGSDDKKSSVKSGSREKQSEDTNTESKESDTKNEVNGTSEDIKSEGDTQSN
Sequence of UniProt Q9H9P8 (Q9H9P8 whole entry, looked up): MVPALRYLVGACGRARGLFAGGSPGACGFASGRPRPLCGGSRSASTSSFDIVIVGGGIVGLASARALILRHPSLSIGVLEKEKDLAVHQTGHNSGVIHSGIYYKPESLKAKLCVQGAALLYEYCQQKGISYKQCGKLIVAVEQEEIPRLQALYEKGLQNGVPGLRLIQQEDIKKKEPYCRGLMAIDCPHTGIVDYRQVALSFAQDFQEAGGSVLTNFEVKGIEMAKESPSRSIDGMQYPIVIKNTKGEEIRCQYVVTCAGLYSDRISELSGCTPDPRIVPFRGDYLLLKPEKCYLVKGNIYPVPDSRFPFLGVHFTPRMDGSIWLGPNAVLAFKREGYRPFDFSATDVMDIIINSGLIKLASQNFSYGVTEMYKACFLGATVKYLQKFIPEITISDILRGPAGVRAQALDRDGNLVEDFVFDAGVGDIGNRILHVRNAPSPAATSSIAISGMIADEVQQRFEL
Sequence of UniProt Q9NQX7 (Q9NQX7 whole entry, looked up): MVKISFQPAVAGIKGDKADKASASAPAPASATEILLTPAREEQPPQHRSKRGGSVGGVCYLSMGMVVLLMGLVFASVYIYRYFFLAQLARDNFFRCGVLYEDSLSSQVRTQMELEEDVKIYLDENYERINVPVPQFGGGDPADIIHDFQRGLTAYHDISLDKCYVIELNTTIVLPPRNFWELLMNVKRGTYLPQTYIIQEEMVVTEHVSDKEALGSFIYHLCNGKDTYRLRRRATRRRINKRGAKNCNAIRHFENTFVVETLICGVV
Sequence of UniProt Q9BU23 (Q9BU23 whole entry, looked up): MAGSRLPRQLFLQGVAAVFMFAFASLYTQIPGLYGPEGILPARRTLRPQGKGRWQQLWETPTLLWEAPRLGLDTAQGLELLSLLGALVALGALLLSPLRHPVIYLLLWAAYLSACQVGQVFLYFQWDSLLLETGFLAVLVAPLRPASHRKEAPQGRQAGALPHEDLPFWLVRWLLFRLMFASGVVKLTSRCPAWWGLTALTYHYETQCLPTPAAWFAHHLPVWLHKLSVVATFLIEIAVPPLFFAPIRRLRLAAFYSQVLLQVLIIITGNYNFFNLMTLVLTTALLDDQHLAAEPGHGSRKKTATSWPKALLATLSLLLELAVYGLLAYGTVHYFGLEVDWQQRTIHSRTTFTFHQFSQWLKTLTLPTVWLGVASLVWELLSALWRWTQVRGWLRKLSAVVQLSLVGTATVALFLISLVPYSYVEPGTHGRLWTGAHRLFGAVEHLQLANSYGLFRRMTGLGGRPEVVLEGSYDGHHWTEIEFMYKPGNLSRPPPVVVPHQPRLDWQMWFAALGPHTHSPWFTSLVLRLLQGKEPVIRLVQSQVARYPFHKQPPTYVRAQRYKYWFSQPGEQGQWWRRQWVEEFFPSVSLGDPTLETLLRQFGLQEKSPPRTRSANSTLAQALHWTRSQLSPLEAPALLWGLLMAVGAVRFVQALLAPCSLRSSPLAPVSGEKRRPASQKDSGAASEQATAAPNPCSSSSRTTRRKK
Sequence of UniProt O94829 (O94829 whole entry, looked up): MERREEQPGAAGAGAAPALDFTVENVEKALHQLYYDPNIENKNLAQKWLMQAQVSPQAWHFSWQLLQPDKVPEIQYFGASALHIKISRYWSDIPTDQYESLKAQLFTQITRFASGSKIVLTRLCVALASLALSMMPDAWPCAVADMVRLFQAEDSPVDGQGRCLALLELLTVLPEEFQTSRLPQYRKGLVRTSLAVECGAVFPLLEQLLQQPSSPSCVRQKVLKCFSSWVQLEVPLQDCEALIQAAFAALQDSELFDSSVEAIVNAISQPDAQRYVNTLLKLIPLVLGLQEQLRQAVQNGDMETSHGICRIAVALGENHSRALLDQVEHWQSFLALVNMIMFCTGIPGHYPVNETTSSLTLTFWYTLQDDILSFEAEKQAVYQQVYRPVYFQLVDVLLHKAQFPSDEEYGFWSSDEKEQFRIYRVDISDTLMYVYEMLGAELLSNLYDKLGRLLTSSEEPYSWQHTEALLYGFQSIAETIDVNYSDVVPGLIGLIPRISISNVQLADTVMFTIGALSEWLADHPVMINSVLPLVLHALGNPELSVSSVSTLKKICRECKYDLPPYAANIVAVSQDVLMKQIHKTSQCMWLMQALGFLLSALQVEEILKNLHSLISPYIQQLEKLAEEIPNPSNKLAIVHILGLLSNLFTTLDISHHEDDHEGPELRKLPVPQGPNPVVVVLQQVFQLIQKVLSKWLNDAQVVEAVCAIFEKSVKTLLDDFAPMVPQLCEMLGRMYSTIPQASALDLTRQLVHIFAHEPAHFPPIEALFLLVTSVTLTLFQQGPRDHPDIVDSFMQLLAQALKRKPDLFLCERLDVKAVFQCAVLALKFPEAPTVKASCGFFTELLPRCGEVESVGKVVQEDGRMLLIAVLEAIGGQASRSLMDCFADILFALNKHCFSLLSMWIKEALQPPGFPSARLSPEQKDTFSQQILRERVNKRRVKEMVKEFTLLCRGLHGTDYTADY
Sequence of UniProt Q9NQ29 (Q9NQ29 whole entry, looked up): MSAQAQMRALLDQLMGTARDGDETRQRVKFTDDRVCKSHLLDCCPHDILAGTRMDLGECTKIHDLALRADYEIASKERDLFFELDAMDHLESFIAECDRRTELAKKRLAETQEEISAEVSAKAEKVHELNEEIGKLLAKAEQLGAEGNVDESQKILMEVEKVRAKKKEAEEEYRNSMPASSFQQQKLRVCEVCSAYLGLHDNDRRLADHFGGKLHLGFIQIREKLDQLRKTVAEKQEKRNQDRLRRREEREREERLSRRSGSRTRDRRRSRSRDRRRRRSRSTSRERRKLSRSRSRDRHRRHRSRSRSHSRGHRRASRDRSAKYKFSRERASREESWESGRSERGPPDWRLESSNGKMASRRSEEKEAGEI
Sequence of UniProt P43362 (P43362 whole entry, looked up): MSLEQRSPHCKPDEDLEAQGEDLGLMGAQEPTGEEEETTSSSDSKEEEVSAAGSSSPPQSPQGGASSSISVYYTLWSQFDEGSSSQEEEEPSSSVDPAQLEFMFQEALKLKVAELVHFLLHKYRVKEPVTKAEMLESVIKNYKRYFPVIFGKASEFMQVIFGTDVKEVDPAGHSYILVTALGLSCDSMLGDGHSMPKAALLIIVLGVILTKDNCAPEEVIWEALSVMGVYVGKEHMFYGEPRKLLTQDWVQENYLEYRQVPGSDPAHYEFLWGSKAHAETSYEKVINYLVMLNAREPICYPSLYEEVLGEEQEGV
Sequence of UniProt Q12906 (Q12906 whole entry, looked up): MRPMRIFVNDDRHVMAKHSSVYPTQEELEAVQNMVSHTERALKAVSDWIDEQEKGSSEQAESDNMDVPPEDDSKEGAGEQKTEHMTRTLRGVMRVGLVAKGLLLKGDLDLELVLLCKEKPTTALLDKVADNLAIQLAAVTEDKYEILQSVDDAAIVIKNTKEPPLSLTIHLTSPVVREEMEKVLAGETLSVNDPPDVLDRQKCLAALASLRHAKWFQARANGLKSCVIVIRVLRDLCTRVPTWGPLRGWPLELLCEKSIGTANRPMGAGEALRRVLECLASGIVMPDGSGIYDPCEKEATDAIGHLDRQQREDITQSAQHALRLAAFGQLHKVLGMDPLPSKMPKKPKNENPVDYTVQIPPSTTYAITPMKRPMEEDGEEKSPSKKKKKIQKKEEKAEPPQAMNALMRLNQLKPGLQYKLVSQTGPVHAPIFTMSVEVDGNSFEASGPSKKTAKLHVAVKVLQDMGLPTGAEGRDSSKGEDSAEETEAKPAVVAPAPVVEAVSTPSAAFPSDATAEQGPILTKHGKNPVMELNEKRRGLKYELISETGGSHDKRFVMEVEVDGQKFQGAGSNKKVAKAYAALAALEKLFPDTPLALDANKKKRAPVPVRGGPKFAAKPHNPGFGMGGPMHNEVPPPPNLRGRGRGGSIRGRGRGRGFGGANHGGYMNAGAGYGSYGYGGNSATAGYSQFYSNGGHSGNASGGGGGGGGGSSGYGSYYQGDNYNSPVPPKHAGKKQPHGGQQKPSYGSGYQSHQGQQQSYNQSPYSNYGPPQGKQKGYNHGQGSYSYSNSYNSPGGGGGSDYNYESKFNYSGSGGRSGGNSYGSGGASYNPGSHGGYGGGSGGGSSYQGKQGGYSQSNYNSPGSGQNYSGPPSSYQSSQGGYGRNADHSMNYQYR
Sequence of UniProt P10620 (P10620 whole entry, looked up): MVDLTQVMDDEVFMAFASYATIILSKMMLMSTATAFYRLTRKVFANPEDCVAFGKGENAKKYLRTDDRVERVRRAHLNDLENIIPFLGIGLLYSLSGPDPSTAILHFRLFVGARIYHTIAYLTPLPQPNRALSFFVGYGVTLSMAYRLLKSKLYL
Sequence of UniProt Q5XKP0 (Q5XKP0 whole entry, looked up): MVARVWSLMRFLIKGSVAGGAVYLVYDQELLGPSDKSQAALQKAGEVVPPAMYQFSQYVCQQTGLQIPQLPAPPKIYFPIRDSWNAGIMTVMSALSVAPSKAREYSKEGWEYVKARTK

Row | Target | log2 fold change (bafetinib) | log2 fold change [1] | log2 fold change (nilotinib) | log2 fold change [2] | log2 fold change (dasatinib) | log2 fold change [3] | log2 fold change [4] | log2 fold change [5] | log2 fold change (tipifarnib) | log2 fold change (mubritinib)
1 | LYN (UniProt P07948) | 0.26 | 0.008 | 0.062 | -0.414 (active) | -0.419 (active) | -0.043 | -0.06 | 0.034 | -0.005 | -0.003
2 | MIEF1 (UniProt Q9NQG6) | -0.133 | 0.006 | 0.022 | -0.04 | -0.028 | 0.145 | 0.09 | 0.064 | -0.039 | -0.029
3 | IWS1 (UniProt Q96ST2) | 0.018 | -0.022 | -0.024 | 0.092 | -0.054 | 0.311 (active) | -0.013 | 0.022 | -0.021 | 0.035
4 | METTL18 (UniProt O95568) | -0.091 | -0.049 | -0.092 | 0.028 | 0.054 | -0.023 | -0.022 | -0.087 | 0.019 | 0.036
5 | MDN1 (UniProt Q9NU22) | -0.094 | 0 | -0.15 | -0.195 | -0.245 | -0.089 | 0.02 | 0.011 | -0.052 | -0.089
6 | ITM2C (UniProt Q9NQX7) | -0.064 | -0.127 | 0.099 | -0.018 | 0.024 | 0.127 | 0.09 | 0.038 | 0.039 | 
7 | LEO1 (UniProt Q8WVC0) | -0.003 | 0.008 | -0.125 | -0.045 | 0.049 | -0.094 | -0.026 | 0.023 | -0.009 | 0.035
8 | ILF3 isoform 7 (UniProt Q12906) | 0.082 | -0.028 | -0.02 | 0.244 | 0.155 | 0.297 | -0.179 | -0.089 | 0.057 | -0.031
9 | MICOS13 (UniProt Q5XKP0) | -0.114 | 0.014 | -0.054 | 0.025 | -0.085 | 0.001 | 0.046 | 0.056 | -0.111 | 0.117
10 | LARP4 isoform 4 (UniProt Q71RC2) | 0.022 | -0.027 | -0.073 | -0.147 | 0 | -0.028 | -0.078 | -0.103 | 0.071 | -0.046
11 | MAIP1 (UniProt Q8WWC4) | -0.147 | 0.005 | 0.027 | 0.007 | -0.021 | -0.004 | 0.031 | 0.028 | -0.047 | -0.006
12 | LUC7L3 (UniProt O95232) | 0.001 | -0.001 | 0.091 | -2.05 (active) | -0.037 | 0.052 | 0.007 | -0.019 | 0.036 | 0.02
13 | LTV1 (UniProt Q96GA3) | 0.137 | -0.039 | -0.047 | 0.137 | 0.025 | 0.009 | -0.112 | -0.09 | 0.064 | 0.042
14 | LUZP1 (UniProt Q86V48) | -0.075 | -0.028 | -0.086 | -0.35 | 0.106 | 0.21 | -0.129 | -0.104 | 0.186 | -0.055
15 | MCCC2 (UniProt Q9HCC0) | -0.047 | -0.062 | 0.035 | -0.012 | 0.058 | -0.047 | 0.04 | 0.028 | -0.005 | -0.015
16 | KIF1B isoform 4 (UniProt O60333) | -0.056 | -0.004 | 0.01 | 0.073 | -0.066 | -0.064 | -0.044 | 0.033 | -0.004 | -0.004
17 | MAGEA9 (UniProt P43362) | 0.03 | -0.02 | 0.021 | -0.006 | 0.074 | -0.034 | 0.065 | -0.024 | -0.008 | -0.048
18 | MGST1 (UniProt P10620) | -0.001 | -0.053 | -0.006 | 0.078 | 0.084 | -0.039 | -0.013 | 0.014 | 0.131 | -0.005
19 | LUC7L (UniProt Q9NQ29) | 0.057 | -0.046 | 0.049 | -1.71 (active) | 0.062 | 0.109 | -0.095 | -0.054 | 0.049 | -0.099
20 | LARP1 (UniProt Q6PKG0) | 0.049 | 0.024 | -0.063 | -0.014 | 0.014 | -0.028 | -0.067 | -0.043 | 0.047 | -0.011
21 | LMF2 (UniProt Q9BU23) | -0.068 | 0.024 | 0.047 | -0.014 | 0.033 | 0.026 | 0.021 | 0.022 | 0.019 | 0.052
22 | IRAK4 (UniProt Q9NWZ3) | -0.047 | 0.236 (active) | -0.089 | -0.047 | -0.143 | -0.01 | 0.011 | 0.035 | -0.116 | -0.031
23 | IPO13 (UniProt O94829) | -0.11 | -0.006 | -0.001 | -0.094 | -0.021 | 0.071 | -0.022 | -0.025 | -0.106 | 0.06
24 | L2HGDH (UniProt Q9H9P8) | -0.089 | -0.037 | 0.06 | 0.002 | -0.046 | -0.002 | 0.077 | 0.053 | 0.021 | 0.061
25 | KPNA1 (UniProt P52294) | 0 | -0.02 | -0.103 | -0.074 | 0.003 | 0.047 | -0.089 | -0.008 | -0.088 | -0.06
26 | LMBRD1 (UniProt Q9NUN5) | -0.065 | 0.01 | -0.006 | -0.062 | 0.064 | 0.026 | -0.139 | 0.014 | -0.156 | 0.08
27 | MAP3K20 (UniProt Q9NYL2) | -0.246 (active) | 0.039 | -0.216 | 0.057 | -0.712 (active) | -0.079 | -0.065 | -0.019 | -0.013 | -0.041
28 | LYPLA2 (UniProt O95372) | 0.139 | 0.007 | 0.13 | -0.042 | 0 | -0.026 | 0.175 | 0.298 | -0.054 | 0.013
29 | MICU2 (UniProt Q8IYU8) | -0.142 | 0.092 | -0.052 | -0.067 | -0.102 | -0.001 | -0.022 | -0.05 | 0.022 | -0.155
30 | KIF11 (UniProt P52732) | 0.043 | 0.044 | -0.057 | -0.031 | -0.075 | 0.088 | -0.06 | -0.002 | -0.078 | -0.025
